# Data from PubChem BioAssay (NCATS).
# Unmarked numbers belong to inactive results. Records with an inconclusive call do not appear. Entries that show only a call come without a potency. Activity calls are given as the source filed them. Unless noted, calls follow the shape of the dose curve; as a rule, active = well fitted curve in the direction sought with a large enough effect; inconclusive = small, poorly fitted or top-dose-only effect, or another doubt; inactive = no such curve, though single readings can be large; an effect the other way counts as inactive or inconclusive.
# Tests used:
# [1] = molecular target: Rap guanine nucleotide exchange factor 3 (Homo sapiens) (UniProt O95398); test: Confirmatory qHTS for agonist of cAMP-regulated guanine nucleotide exchange factor 3 (EPAC1) (AID 1645881);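 also: EPAC1 catalysed release of BODIPY-GDP from Rap1B seen as fluorescence loss; nearly all actives have a fitted effect of over 75% in size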
# [2] = molecular target: Rap guanine nucleotide exchange factor 4 (Homo sapiens) (UniProt Q8WZA2); test: Confirmatory qHTS for agonist of cAMP-regulated guanine nucleotide exchange factor 4 (EPAC2) (AID 1645884);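 also: nucleotide exchange releases bodipy-GDP from Rap1 and this lowers its fluorescence; nearly all actives have a fitted effect of over 65% in size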
# [3] = molecular target: Rap guanine nucleotide exchange factor 4 (Homo sapiens) (UniProt Q8WZA2); test: Confirmatory qHTS for antagonist of cAMP-regulated guanine nucleotide exchange factor 4 (EPAC2) (AID 1645885); also: nearly all actives have a fitted effect of over 25% in size
# [4] = molecular target: Rap guanine nucleotide exchange factor 3 (Homo sapiens) (UniProt O95398); test: Counterscreen qHTS for agonist of cAMP-regulated guanine nucleotide exchange factor 3 (EPAC1) (AID 1645889); also: nearly all actives have a fitted effect of over 40% in size
# Procedure, shortened: (§1)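 Rap1B-BODIPY-GDP 250 nM + GDP 50 uM; cpds 7-pt, final 9.74 nM–152 uM (activator mode) or from 7.32 nM upwards (inhibitor mode); RT; FI 480/540 nm at 5 and 30 min, then ± cAMP, reread.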
# [5] = molecular target: Rap guanine nucleotide exchange factor 3 (Homo sapiens) (UniProt O95398); test: Counterscreen qHTS for antagonist of cAMP-regulated guanine nucleotide exchange factor 3 (EPAC1) (AID 1645888);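 also: fluorescence loss as bound BODIPY-GDP is released from Rap1B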
# Procedure, shortened: as §1
# [6] = NFAT Signaling Pathway (AID 444; active = well fitted curve in either direction with a large enough effect, not every such curve was filed as active;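 also: carbachol stimulus at about its EC50 of 1 µM final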); conditions: Jurkat NFAT-bla M1, carbachol, beta-lactamase ratio, 5 h; at 17.2 µM (top of the series)
# Procedure, shortened: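 Read-out: CCF4 FRET ratio (460 nm/530 nm) after 1 h RT dye loading, used for %activity and AC50 from titration series. Cells: Jurkat NFAT-β-lactamase/M1 line, treated with compound plus 1 uM carbachol for 5 h, 37 °C.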
# [7] = molecular target: Glucocorticoid receptor (Homo sapiens) (UniProt P04150); test: GR-GFP Redistribution (AID 450;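 active = compounds whose dose series gives a full or clear partial fitted curve of increased nuclear translocation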; also: potency is read from the fitted curve at half-maximal effect); conditions: U2OS GR-GFP nuclear translocation, laser cytometry, 2 h
# [8] = qHTS Assay for Identification of Small Molecule Agonists for Hypoxia Response Element Signaling Pathway (AID 914; active = well fitted activation curve with a large enough effect in the signal ratio, with a control signal flat, not every such curve was filed as active; the % refers to the signal ratio; also: potency is read from the fitted curve at half-maximal effect); conditions: ME-180 (cervical carcinoma) HRE-bla reporter, beta-lactamase ratio, CoCl2, 17 h; activation: stronger effect = higher value
# Procedure, shortened: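 qHTS titration; ME-180 HRE-bla cells; EC50 CoCl2 co-treatment, 17 h at 37 degrees Celsius; CCF4 dye, ex 405nm, em 460nm and 530nm; %Activity from ratio; AC50.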
# Rap guanine nucleotide exchange factor 4 (Homo sapiens), sequence (Q8WZA2 whole entry, looked up): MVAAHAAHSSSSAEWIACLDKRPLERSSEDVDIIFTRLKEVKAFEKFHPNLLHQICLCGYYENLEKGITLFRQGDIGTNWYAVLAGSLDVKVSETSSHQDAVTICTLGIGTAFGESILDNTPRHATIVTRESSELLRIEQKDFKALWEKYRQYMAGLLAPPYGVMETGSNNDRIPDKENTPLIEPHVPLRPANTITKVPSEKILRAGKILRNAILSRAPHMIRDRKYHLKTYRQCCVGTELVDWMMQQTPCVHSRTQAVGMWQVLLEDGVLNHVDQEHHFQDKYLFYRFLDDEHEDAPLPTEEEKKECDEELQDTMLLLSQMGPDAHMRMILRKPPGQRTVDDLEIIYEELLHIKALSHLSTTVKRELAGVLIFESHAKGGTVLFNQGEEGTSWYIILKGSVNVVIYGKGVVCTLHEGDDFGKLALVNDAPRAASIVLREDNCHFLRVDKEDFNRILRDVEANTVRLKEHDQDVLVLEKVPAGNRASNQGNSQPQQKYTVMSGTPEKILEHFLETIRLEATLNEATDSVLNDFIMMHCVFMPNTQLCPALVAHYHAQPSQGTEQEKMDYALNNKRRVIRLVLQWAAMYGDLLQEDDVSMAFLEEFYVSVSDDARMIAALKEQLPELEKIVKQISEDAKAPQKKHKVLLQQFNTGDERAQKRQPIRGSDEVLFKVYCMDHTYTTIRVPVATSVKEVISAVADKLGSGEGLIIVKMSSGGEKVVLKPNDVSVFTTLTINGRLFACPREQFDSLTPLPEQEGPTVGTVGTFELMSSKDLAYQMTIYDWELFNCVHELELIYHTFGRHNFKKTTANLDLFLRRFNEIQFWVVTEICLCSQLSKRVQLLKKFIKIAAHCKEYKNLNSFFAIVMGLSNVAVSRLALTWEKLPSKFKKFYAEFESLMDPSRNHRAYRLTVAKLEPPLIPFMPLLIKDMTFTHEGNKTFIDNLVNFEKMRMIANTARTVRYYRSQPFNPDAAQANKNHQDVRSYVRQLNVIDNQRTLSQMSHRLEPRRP
# Rap guanine nucleotide exchange factor 3 (Homo sapiens), sequence (O95398 whole entry, looked up): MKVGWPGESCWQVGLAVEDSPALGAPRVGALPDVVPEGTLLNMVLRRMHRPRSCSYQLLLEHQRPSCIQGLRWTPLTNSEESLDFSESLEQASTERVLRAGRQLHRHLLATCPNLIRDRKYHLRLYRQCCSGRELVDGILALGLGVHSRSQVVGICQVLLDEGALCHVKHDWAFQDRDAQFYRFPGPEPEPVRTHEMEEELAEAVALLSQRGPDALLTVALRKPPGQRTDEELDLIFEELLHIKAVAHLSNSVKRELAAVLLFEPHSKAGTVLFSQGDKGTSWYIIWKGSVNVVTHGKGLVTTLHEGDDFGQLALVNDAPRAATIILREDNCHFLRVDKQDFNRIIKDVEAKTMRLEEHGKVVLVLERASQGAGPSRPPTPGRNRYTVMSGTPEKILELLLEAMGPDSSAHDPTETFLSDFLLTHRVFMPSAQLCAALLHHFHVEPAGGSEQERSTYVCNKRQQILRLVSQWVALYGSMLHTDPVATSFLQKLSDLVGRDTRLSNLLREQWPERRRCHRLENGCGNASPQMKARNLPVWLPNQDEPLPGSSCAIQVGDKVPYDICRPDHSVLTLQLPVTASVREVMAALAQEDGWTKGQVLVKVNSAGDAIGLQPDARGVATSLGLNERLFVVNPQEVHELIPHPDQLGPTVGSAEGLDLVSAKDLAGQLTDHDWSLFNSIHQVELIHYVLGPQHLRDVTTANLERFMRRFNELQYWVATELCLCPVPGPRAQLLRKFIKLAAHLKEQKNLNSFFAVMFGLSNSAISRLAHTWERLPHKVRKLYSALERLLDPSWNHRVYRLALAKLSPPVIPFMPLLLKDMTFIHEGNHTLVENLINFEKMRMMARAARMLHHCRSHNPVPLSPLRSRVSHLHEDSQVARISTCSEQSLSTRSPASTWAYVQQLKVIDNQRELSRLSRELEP
# Glucocorticoid receptor (Homo sapiens), sequence (P04150 whole entry, looked up): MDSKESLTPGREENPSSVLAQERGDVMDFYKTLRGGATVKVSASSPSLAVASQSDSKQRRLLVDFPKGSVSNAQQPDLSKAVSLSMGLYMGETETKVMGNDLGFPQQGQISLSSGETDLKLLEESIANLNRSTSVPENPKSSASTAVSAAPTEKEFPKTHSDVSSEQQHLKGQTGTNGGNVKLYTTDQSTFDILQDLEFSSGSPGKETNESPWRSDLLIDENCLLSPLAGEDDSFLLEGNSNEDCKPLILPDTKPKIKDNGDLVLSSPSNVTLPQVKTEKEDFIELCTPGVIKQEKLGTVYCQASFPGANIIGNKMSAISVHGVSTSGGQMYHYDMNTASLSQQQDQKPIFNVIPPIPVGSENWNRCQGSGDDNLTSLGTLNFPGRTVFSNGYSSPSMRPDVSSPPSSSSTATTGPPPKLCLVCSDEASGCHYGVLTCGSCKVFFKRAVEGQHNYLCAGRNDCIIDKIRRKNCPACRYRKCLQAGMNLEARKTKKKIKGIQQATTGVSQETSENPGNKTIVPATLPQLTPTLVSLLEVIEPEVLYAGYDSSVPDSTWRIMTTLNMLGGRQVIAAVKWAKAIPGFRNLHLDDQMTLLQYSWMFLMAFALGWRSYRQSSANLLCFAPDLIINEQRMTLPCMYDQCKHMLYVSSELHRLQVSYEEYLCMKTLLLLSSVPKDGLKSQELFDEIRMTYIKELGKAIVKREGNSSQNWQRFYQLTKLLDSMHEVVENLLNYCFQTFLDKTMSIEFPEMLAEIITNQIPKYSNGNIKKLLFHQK
smiles,measurement,setting,value
COc1ccc(N2C(=O)/C(=C/C=C/c3ccccc3[N+](=O)[O-])C(=O)NC2=S)cc1,Potency,[1],inactive
same,activation,[2],"17.4% [at 17.1 µM, percent relative to cAMP agonist control]"
same,"activity change, negative = inhibition",[3],0.334% [at 12.7 µM]
same,activation,[4],4.75% [at 30.8 µM]
COCCNC(=O)c1c(N)n(CCC(C)C)c2nc3ccccc3nc12,Potency,[1],inactive
same,activation,[2],"10.8% [at 17.1 µM, percent relative to cAMP agonist control]"
same,"activity change, negative = inhibition",[3],-8.1% [at 12.7 µM]
same,activation,[4],26.5% [at 30.8 µM]
Cc1cc(/C=C2/C(=O)NC(=O)N(Cc3ccco3)C2=O)c(C)n1-c1ccccc1,Potency,[3],inactive
same,outcome,[5],inactive
COc1ccc(-n2nnnc2C(c2ccccc2OC(F)(F)F)N2CCC(n3c(=O)[nH]c4ccccc43)CC2)cc1 (stereo unspecified),Potency,[1],inactive
same,activation,[2],"2.83% [at 17.1 µM, percent relative to cAMP agonist control]"
same,"activity change, negative = inhibition",[3],-5.88% [at 12.7 µM]
same,activation,[4],2.08% [at 30.8 µM]
COP(=O)(/C=C(\Cl)c1ccccc1)/C=C(\Cl)c1ccccc1,Potency,[1],inactive
same,Potency,[2],inactive
same,Potency,[3],inactive
same,Potency,[4],inactive
Nc1c(C(=O)NCc2ccco2)c2nc3ccccc3nc2n1Cc1ccc(F)cc1,"activity change, negative = inhibition",[6],108% [activator] (active)
same,Potency,[7],> 20.6 µM
same,Potency,[8],7.94 µM (active)
same,Potency,[1],inactive
same,Potency,[2],inactive
same,Potency,[3],inactive
same,outcome,[5],inactive
same,Potency,[4],inactive
